Bioassay records as filed in PubChem.
A selection: hits, their analogues and other compounds. The true share with any hit is near 21%.
DT40 TDP1 no CPT: qHTS for Inhibitors of human tyrosyl-DNA phosphodiesterase 1 (TDP1): qHTS in cells in absence of CPT; DT40 Tdp1-/- hTDP1 cells, no CPT, ATP luminescence, 48 h; Potency, µM (titrated, usually from 46.2 µM), inactives show at the highest dose activity change, negative = growth inhibition, hits mostly inhibitors; 15% of 420,000 active; AID 686978, 2013; further: potency means the concentration at half of the fitted maximal effect; nearly all actives have a fitted effect of over 55% in size
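Readout: luminescence from CellTiter-Glo after 30 min in the dark at RT. Cells: DT40 Tdp1-/- with stable hTDP1, 400/well. Exposure: compounds alone, ≥48 hr, 37 °C.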
TDP1 cell CPT: growth inhibition of DT40 Tdp1-/-;hTDP1 cells with camptothecin (screen for TDP1 inhibitors). chicken DT40 Tdp1-/-;hTDP1 cells + 20 nM CPT, ATP luminescence, 48 h. Potency, µM (top dose mostly 46.2 µM), for the others: at the highest dose activity change, negative = growth inhibition, most hits filed as inhibitors. 12% of 420,000 active. AID 686979; further: potency means the concentration at half of the fitted maximal effect; nearly all actives have a fitted effect of over 55% in size
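Chicken DT40 Tdp1-/- cells complemented with human TDP1, 400 cells/well, exposed to compounds plus 20 nM camptothecin for at least 48 h at 37 C; viability read as ATP content by CellTiter-Glo luminescence.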
Gal4-VP16 FLuc: inhibits Gal4-VP16 luciferase reporter, ROR gamma counter-screen; Drosophila S2 Gal4-VP16 UAS-luciferase, luminescence, 20 h; Potency, µM (doses to about 53.6 µM), without a hit: at the top dose activity, negative = inhibition, actives largely listed as inhibitors; 3.5% of 310,000 active;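 further: Gal4-VP16 expression switched on by copper sulfate through the metallothionein promoter; potency means the concentration at half of the fitted maximal effect; nearly all actives have a fitted effect of over 50% in size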
IL1B secr inh: inflammasome signaling inhibition, IL-1 beta readout | THP-1 LPS/ATP IL-1B secretion, AlphaLISA, 16 h; stronger effect = lower value | activity change, % at 57.5 µM | 4.7% of 360,000 active | AID 743279; in the data active means activity change below about -50%; inconclusive means mostly about -30% to -49%
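Secreted IL-1B measured by AlphaLISA bead assay after 16 h compound exposure of THP-1 cells; compounds (final up to 57.5 uM) added 1 h before LPS (250 ng/mL) and ATP (1.25 mM) stimulation; lower signal means less secretion.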
RORg inh: blocks mouse ROR gamma transcriptional activity | Potency, µM (doses to about 53.6 µM), for inactives: top-dose activity change, negative = inhibition, most hits filed as inhibitors | AID 2551 | Drosophila S2 Gal4-RORgamma UAS-luciferase reporter, 20 h | 5.4% of 310,000 active | P51450; further: potency means the concentration at half of the fitted maximal effect; nearly all actives have a fitted effect of over 60% in size
Target sequence (P51450 whole entry, looked up, the tested form may be a part): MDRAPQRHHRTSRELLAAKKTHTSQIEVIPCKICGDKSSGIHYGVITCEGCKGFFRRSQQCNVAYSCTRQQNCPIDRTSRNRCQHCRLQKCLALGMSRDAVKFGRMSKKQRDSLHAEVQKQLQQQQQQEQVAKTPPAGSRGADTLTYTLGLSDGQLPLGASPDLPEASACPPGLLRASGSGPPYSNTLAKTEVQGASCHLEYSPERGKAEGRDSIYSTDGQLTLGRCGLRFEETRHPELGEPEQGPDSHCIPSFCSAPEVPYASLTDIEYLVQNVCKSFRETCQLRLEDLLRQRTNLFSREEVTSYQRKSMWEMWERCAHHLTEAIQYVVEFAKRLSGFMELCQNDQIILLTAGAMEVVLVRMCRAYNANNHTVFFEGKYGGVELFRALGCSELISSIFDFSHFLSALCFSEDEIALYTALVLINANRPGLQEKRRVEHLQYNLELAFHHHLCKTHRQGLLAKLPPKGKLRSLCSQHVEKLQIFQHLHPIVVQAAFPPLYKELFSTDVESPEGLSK
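Read-out: Photinus luciferase luminescence; inhibitors lower reporter signal. Insect Schneider cells with Gal4-ROR gamma fusion under metallothionein promoter, UAS reporter; 700 uM final copper sulfate induction, 20 hr, ambient temperature.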
ELG1 DNA repair: ELG1-dependent DNA repair inhibition. HEK293T ELG1-luciferase reporter, luminescence, 16 h; DNA damage induced by 5-fluorouridine. Potency, µM (top dose mostly 46.1 µM), without a hit: at the top dose activity change, negative = inhibition, usual class: inhibitors. 2.3% of 330,000 active; further: potency means the concentration at half of the fitted maximal effect; nearly all actives have a fitted effect of over 55% in size
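DMSO vehicle served as the neutral condition. Each well held 2,000 cells given 5-fluorouridine plus compound; after 16 hr at 37 °C/5% CO2, ONE-Glo was added and luciferase measured 30 min later.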
Starred values were filed as active, the others as inactive; ? = inconclusive; . = no result given; [ ] = remark or other dose. Unless noted, the call rests on the fitted dose curve; in most records, active means well fitted curve in the direction sought with a large enough effect; inconclusive means small, poorly fitted or top-dose-only effect, or another doubt; inactive means no such curve, though single readings can be large; an effect the other way counts as inactive or inconclusive. On the % scale 0 is the no-effect control and ±100 the full control effect.

SMILES	DT40 TDP1 no CPT	TDP1 cell CPT	Gal4-VP16 FLuc	IL1B secr inh	RORg inh	ELG1 DNA repair
CN(C)S(=O)(=O)c1ccc(C(=O)Nc2nnc(-c3ccc4c(c3)CCCC4)o2)cc1	5.17µM*	2.91µM*	0.0891µM*	3.8	0.126µM*	?
COC(=O)/C(=C/c1ccco1)NC(=O)c1ccco1	-7.0%	6.7%	-1.4%	2.1	15.5%	-4.4%
COc1cccc(Nc2nc(C)nc3c2oc2ccccc23)c1	20.6µM*	?	-5.5%	-6.1	7.7%	-6.9%
CC1=C(/C=C/C(C)=C/C=C/C(C)=C/C(=O)O)C(C)(C)CCC1O (stereo unspecified)	20.6µM*	25.9µM*	.	.	.	.
O=C(Nc1cccc2ccccc12)c1cccc([N+](=O)[O-])c1	-13.4%	-6.3%	-0.8%	-8.4	-16.2%	8.9%
Cc1ccc(NC(=S)N(Cc2cccc(Br)c2)CC2CCC(C(=O)O)CC2)cc1Cl (stereo unspecified)	1.1%	-1.0%	-2.2%	24.0	?	-4.7%
CNS(=O)(=O)c1cccc(C(=O)Nc2cccc(Cl)c2)c1	?	-21.5%	28.1%	3.2	?	?
CCCCNC(=O)NNC(=O)COc1cc(C)cc(C)c1	1.8%	-2.7%	-1.9%	6.5	5.6%	-6.1%
COc1ccc2c3c(cccc13)C(=O)CC2	20.6µM*	18.4µM*	1.4%	?	4.9%	5.8%
CCOc1cc(-c2nnc(-c3ccco3)o2)cc(OCC)c1OCC	11.6µM*	18.4µM*	4.2%	-14.5	-1.1%	?
COc1ccccc1N1CCN(S(=O)(=O)CCNC(=O)C2CCCCC2)CC1	-24.1%	?	.	0.5	.	?
Cc1sc2nc(CSCC(=O)N(C)CC(=O)Nc3ccc(F)cc3)[nH]c(=O)c2c1C	?	-28.7%	.	-25.8	.	-6.6%
COc1ccc(NC(=O)/C(C#N)=C/c2cc(C)n(-c3ccc(F)cc3)c2C)cc1	-21.3%	-18.9%	.	.	.	.
Cc1ccc(NC(=O)N(Cc2ccco2)C(C)c2ccco2)cc1C (stereo unspecified)	23.1µM*	?	-7.6%	-1.3	29.6%	6.6%
CCOC(=O)c1nn(-c2ccc(C)cc2)cc1C(=O)c1ccccc1	-23.0%	-12.3%	-10.4%	-20.0	?	?
Nc1ccccc1C#Cc1ccc([N+](=O)[O-])cc1	?	-26.7%	.	-11.3	.	.
CC(C)NC(=O)Cc1csc2nc(-c3ccccc3)cn12	13.4%	-9.7%	.	.	.	.
CCC(c1nnnn1C1CCCCC1)N(Cc1ccco1)Cc1cc2ccc(OC)cc2[nH]c1=O (stereo unspecified)	16.4µM*	?	-16.3%	-58.3*	0.8%	?
CC1CC(C)(C)CC2(C1)NC(=O)N(CC(=O)NCCc1c[nH]c3ccccc13)C2=O (stereo unspecified)	11.0%	10.1%	16.2%	14.3	12.2%	2.4%
CC(C)(C)C1CCCCC1NC(=O)c1ccncc1 (stereo unspecified)	?	-4.2%	-1.7%	8.6	7.4%	-0.7%
COc1ccc(C(=O)OCC(=O)NC2CC2)cc1	2.1%	-0.5%	.	12.8	.	.
COc1ccc(N(CC(=O)NCCSCc2ccccc2Cl)S(C)(=O)=O)cc1Cl	?	11.6µM*	-1.4%	0.0	33.9%	-19.2%
CCOc1ccc(Oc2ccc(C(F)(F)F)cc2NC(=O)C2=COCCO2)cc1	?	?	.	-20.7	.	-8.7%
Cc1cccc(-n2c(=S)[nH]c3c(oc4ccccc43)c2=O)c1	0.3%	7.0%	4.47µM*	0.0	2.82µM*	?
O=C(c1cccnc1)N1CCC2CC1c1c(Cl)cccc12 (stereo unspecified)	-67.2%	2.2%	.	24.5	.	.
SMILES	DT40 TDP1 no CPT	TDP1 cell CPT	Gal4-VP16 FLuc	IL1B secr inh	RORg inh	ELG1 DNA repair
O=C1NC[C@@H](CCCCN2CCN(CCC3CCCCC3)C(=O)C2=O)N(CC2CCCCC2)C1=O	-9.9%	3.9%	.	0.0	.	.
C[C@@H](O)CNC(=O)c1[nH]cnc1C(=O)Nc1ccc(CNC(=O)OC(C)(C)C)cc1	?	?	.	0.0	.	.
Cc1cc(C)n2c(Nc3ccc4c(c3)OCCO4)c(CCc3ccccc3)nc2n1	5.8µM*	8.2µM*	.	9.7	.	.
O=C1/C(=C\c2cccc([N+](=O)[O-])c2O)SC(=S)N1Cc1ccccc1	9.2µM*	18.4µM*	15.8µM*	36.2	-63.0%	8.2µM*
COc1ccc(N(C(=O)COc2c(C)cccc2C)S(=O)(=O)c2ccc(Cl)cc2)cc1	?	23.1µM*	.	.	.	.
CN(C)S(=O)(=O)c1ccc(C(=O)Nc2nnc(-c3cccs3)o2)cc1	23.1µM*	13µM*	1.26µM*	22.5	0.631µM*	?
Cc1ccc(-n2c(O)c(C=NCc3ccccn3)c3ccccc3c2=O)cc1C	25.9µM*	8.2µM*	22.4µM*	-66.5*	10µM*	?
CNc1ncc(-c2nnnn2-c2ccccc2)c(-c2ccccc2)n1	?	?	-4.7%	0.0	-3.4%	-6.5%
COc1ccc(/C=C2\SC(=S)N(CCCC(=O)N3CCCCC3CCO)C2=O)cc1 (stereo unspecified)	?	?	3.55µM*	-8.7	2.24µM*	?
CC1=C(/C=C/C(C)=C\C=C\C(C)=C\C=C\C=C(C)\C=C\C=C(C)\C=C\C2=C(C)C[C@@H](O)CC2(C)C)C(C)(C)C[C@H](O)C1	.	.	-12.1%	.	?	.
CCOC(=O)c1cnc2c(C(=O)OC)cccc2c1NCCN1CCOCC1	10.2%	-1.5%	-2.6%	1.8	-31.2%	-1.8%
Cc1cccc(NC(=O)NNC(=O)c2cc3occc3[nH]2)c1C	-29.7%	0.6%	3.3%	-3.7	3.1%	6.2%
COc1ccc(N(C(=O)/C=C\C(=O)Nc2ccc(Cl)cc2)C(C(=O)NCc2ccco2)c2ccc(C)cc2)cc1 (stereo unspecified)	18.4µM*	16.4µM*	.	.	.	.
CCCN1CNC(=S)N(c2ccc(C)cc2C)C1	-18.9%	-2.2%	?	.	3.98µM*	0.7%
CCCc1ccc(NC(=O)C2CCCN(c3cnccn3)C2)cc1 (stereo unspecified)	20.6µM*	20.6µM*	-13.7%	-10.5	11.1%	-4.3%
